About 79,000 compounds went through this panel and 15% of them were active in at least one assay; those are over-represented in the sample as a whole. Unmarked numbers belong to inactive results. The source made the active and inactive calls. Cut-off read from the data, not from the text of the source: active = growth inhibition above about 70%; inactive = the rest.
assay: NCI Yeast Anticancer Drug Screen. Data for the bub3 strain (AID 167); settings: S. cerevisiae bub3 mutant strain, at 50.0 µM, hits give high values
In short: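 Mutant yeast screening strain plus compound; vehicle-treated cultures serve as the 0% inhibition reference.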

Structure (SMILES)	growth inhibition
C=CC(=O)N1C/C(=C\c2ccc(F)cc2)C(=O)/C(=C/c2ccc(F)cc2)C1	88.6% (active)
CCOc1ccc2c(c1)n([O-])c1ccccc1[n+]2=O	98.8% (active)
O=C(/C(Cl)=N/O)c1ccccc1	99% (active)
O=C(NC1CCN(Cc2ccccc2)CC1)c1ccc(I)cc1	74.3% (active)
O=C1c2ccccc2CCC1C(O)(C(F)(F)F)C(F)(F)F (stereo not given)	31.6%
O=C(C(=O)n1ncc(Cl)c(Cl)c1=O)n1ncc(Cl)c(Cl)c1=O	36.9%
OC1OCC(OCc2ccccc2)C(OCc2ccccc2)C1OCc1ccccc1 (stereo not given)	97.7% (active)
CN1CCC(OC(=O)c2ccc3ncccc3c2)CC1	33.9%
CCC(c1ccc(O)cc1)C(CC)c1ccc(OCC(N)=O)cc1 (stereo not given)	93% (active)
CCCCCCCC(=O)O[C@H]1[C@H]2[C@@H](CC1(C)C)C(=O)[C@]13O[C@H]1C(=O)[C@]1(CO1)[C@]23C	90.4% (active)
CN1CCCN(C)C1c1cc([N+](=O)[O-])ccc1O	96.8% (active)
CCOC(=O)C[n+]1c(C)sc2ccccc21	39.6%
O=C(O)C(CCc1cccc2ccccc12)c1ccccc1 (stereo not given)	99% (active)
O=C1C(Cl)=C(Cl)C(=O)C2CC=CCC12 (stereo not given)	99.5% (active)
Nc1n[nH]c(=O)c2cccnc12	12.9%
OC(CBr)c1cc(-c2ccccc2)nc2ccccc12 (stereo not given)	69.3%
O=C(O)CCCc1ccc2c(c1)CC1(C2)Cc2ccc(CCCC(=O)O)cc2C1	9.45%
CC1=Nc2ccccc2/C1=C\c1c(C)[nH]c2ccccc12	87.8% (active)
CC(=O)C(C(=N)C#N)C(=O)Nc1ccccc1 (stereo not given)	-44%
COc1ccc2nc3cc(Cl)ccc3c(NCCC[N+](C)(C)CCCCCCCCCC[N+](C)(C)CCCNc3c4ccc(Cl)cc4nc4ccc(OC)cc34)c2c1	6.45%

Structure (SMILES)	growth inhibition
Oc1cc(Cl)cc2c1-c1ccc(Cl)cc1C2O (stereo not given)	93.8% (active)
CC1(C)OC(=O)C(=NNc2ccccc2[N+](=O)[O-])C(=O)O1	21.5%
Clc1ccc(OCC2CO2)c(Cl)c1 (stereo not given)	14.9%
O=c1ccc([N+](=O)[O-])c[nH]1.[Ag]	98.3% (active)
O=C1CSC(c2c[nH]c3ccccc23)N1c1cccc(Cl)c1 (stereo not given)	88.5% (active)
Fc1cccc(NC(=S)SCc2ccco2)c1	82% (active)
S=c1[nH]nc(SCc2ccc(Cl)c(Cl)c2)c2[nH]cnc12	9.25%
Cc1c(Cl)cccc1NC(=O)/C(Cl)=C(\Cl)C(=O)O	99.7% (active)
Nc1ccc2ccc3cccc4ccc1c2c34	23.8%
O=C(C(/C=N/C(=S)NCc1ccccc1)=C(/O)c1ccccc1)c1ccccc1	98.3% (active)
C/C(=N\NC(=S)Nc1ccc(Cl)cc1)c1nc2ncccc2[nH]1	90.1% (active)
O=C(/C=C\c1ccc(Cl)c(Cl)c1)c1cccs1	89.7% (active)
CC12CC(O)C3C(CCC4CCCCC43C)C1CC/C2=N/O (stereo not given)	93.9% (active)
CCCn1cc2c(SC)nc(SC)nc2n1	99.5% (active)
Cc1ccc(C2(O)c3ccccc3-c3ccccc32)cc1	99.3% (active)
C=CCc1ccc2c(C)cc[n+](C)c2c1O	99.1% (active)
COC(=O)c1nc(NC#N)[nH]c(=O)c1CCCCCc1cnc(NC#N)nc1	-0.4%
Cc1c2cnccc2c(C)c2c1c1ccccc1n2CCOC(=O)c1ccccc1	90.3% (active)
C/C(=N/O)c1ccc2c(c1)C(C)c1ccccc1-2 (stereo not given)	78.2% (active)
Oc1ccc2ccccc2c1I	91.7% (active)

assay: NCI Yeast Anticancer Drug Screen. Data for the mlh1 rad18 strain (AID 175); settings: S. cerevisiae mlh1 rad18 strain growth inhibition; at 5.0 µM (retest, dose inferred, filed as 0.5); hits give high values
In short: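 Compound-treated yeast growth, normalised to vehicle controls. Strain bears defined DNA repair mutations.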

Structure (SMILES)	growth inhibition
C=CC(=O)N1C/C(=C\c2ccc(F)cc2)C(=O)/C(=C/c2ccc(F)cc2)C1	18%
CCOc1ccc2c(c1)n([O-])c1ccccc1[n+]2=O	81% (active)
O=C(/C(Cl)=N/O)c1ccccc1	62%
O=C(NC1CCN(Cc2ccccc2)CC1)c1ccc(I)cc1	53%
O=C1c2ccccc2CCC1C(O)(C(F)(F)F)C(F)(F)F (stereo not given)	22%
O=C(C(=O)n1ncc(Cl)c(Cl)c1=O)n1ncc(Cl)c(Cl)c1=O	0%
OC1OCC(OCc2ccccc2)C(OCc2ccccc2)C1OCc1ccccc1 (stereo not given)	10%
CN1CCC(OC(=O)c2ccc3ncccc3c2)CC1	-7%
CCC(c1ccc(O)cc1)C(CC)c1ccc(OCC(N)=O)cc1 (stereo not given)	20%
CCCCCCCC(=O)O[C@H]1[C@H]2[C@@H](CC1(C)C)C(=O)[C@]13O[C@H]1C(=O)[C@]1(CO1)[C@]23C	73% (active)
CN1CCCN(C)C1c1cc([N+](=O)[O-])ccc1O	7%
CCOC(=O)C[n+]1c(C)sc2ccccc21	-3%
O=C(O)C(CCc1cccc2ccccc12)c1ccccc1 (stereo not given)	5%
O=C1C(Cl)=C(Cl)C(=O)C2CC=CCC12 (stereo not given)	90% (active)
Nc1n[nH]c(=O)c2cccnc12	2%
OC(CBr)c1cc(-c2ccccc2)nc2ccccc12 (stereo not given)	-3%
O=C(O)CCCc1ccc2c(c1)CC1(C2)Cc2ccc(CCCC(=O)O)cc2C1	28%
CC1=Nc2ccccc2/C1=C\c1c(C)[nH]c2ccccc12	58%
CC(=O)C(C(=N)C#N)C(=O)Nc1ccccc1 (stereo not given)	0%
COc1ccc2nc3cc(Cl)ccc3c(NCCC[N+](C)(C)CCCCCCCCCC[N+](C)(C)CCCNc3c4ccc(Cl)cc4nc4ccc(OC)cc34)c2c1	41%

Structure (SMILES)	growth inhibition
Oc1cc(Cl)cc2c1-c1ccc(Cl)cc1C2O (stereo not given)	20%
CC1(C)OC(=O)C(=NNc2ccccc2[N+](=O)[O-])C(=O)O1	2%
Clc1ccc(OCC2CO2)c(Cl)c1 (stereo not given)	16%
O=c1ccc([N+](=O)[O-])c[nH]1.[Ag]	98% (active)
O=C1CSC(c2c[nH]c3ccccc23)N1c1cccc(Cl)c1 (stereo not given)	-5%
Fc1cccc(NC(=S)SCc2ccco2)c1	-1%
S=c1[nH]nc(SCc2ccc(Cl)c(Cl)c2)c2[nH]cnc12	-21%
Cc1c(Cl)cccc1NC(=O)/C(Cl)=C(\Cl)C(=O)O	-6%
Nc1ccc2ccc3cccc4ccc1c2c34	1%
O=C(C(/C=N/C(=S)NCc1ccccc1)=C(/O)c1ccccc1)c1ccccc1	12%
C/C(=N\NC(=S)Nc1ccc(Cl)cc1)c1nc2ncccc2[nH]1	-1%
O=C(/C=C\c1ccc(Cl)c(Cl)c1)c1cccs1	-3%
CC12CC(O)C3C(CCC4CCCCC43C)C1CC/C2=N/O (stereo not given)	52%
CCCn1cc2c(SC)nc(SC)nc2n1	-3%
Cc1ccc(C2(O)c3ccccc3-c3ccccc32)cc1	-4%
C=CCc1ccc2c(C)cc[n+](C)c2c1O	23%
COC(=O)c1nc(NC#N)[nH]c(=O)c1CCCCCc1cnc(NC#N)nc1	0%
Cc1c2cnccc2c(C)c2c1c1ccccc1n2CCOC(=O)c1ccccc1	10%
C/C(=N/O)c1ccc2c(c1)C(C)c1ccccc1-2 (stereo not given)	-113%
Oc1ccc2ccccc2c1I	32%
